Experimental data published in publication PMC12136788.
Where a chain is given by its changes, count along the chain named. Over roughly 5,800 sequences, “enrichment r” has its median near 0.54; the highest 2% begin near 16. The sample as a whole holds a higher share of the highest values than the screen did.

B1: chr9:124811826:124811928:+|3pUTR|ENSG00000185585|msi1|FALSE|unique (ssRNA)
RNA: GGGAGUUCUACAGUCCGACGAUCAAGAAAUUUUCUAGCCCAACUCCCUGUUUCAUGAAAGAGAAAAGAGGCUCAGAAAAGUUUAGAGAGCAGCUCAGUGUCACACUGGGAGCUGGGCACAGCCGAUCUCCUUCCAGAAGGGUUCAACAGAGGAUUGAGCAUCA
B2: chr2:171983412:171983537:+|3pUTR|ENSG00000128708|unk|FALSE|unique (ssRNA)
RNA: GGGAGUUCUACAGUCCGACGAUCUGAUGACUUUAAUUUUAAAAUCUUGUGACAUUUUGCUUAUACUAAAAGUUAUCUAUCUUUAGUUGAAUAUUUUCUUUUGGAGAGAUUGUAUAUUUUAAAAUACUGUUUAGAGUUUAUGAGCAACAGAGGAUUGAGCAUCA
B3: chr6:53267885:53267986:-|3pUTR|ENSG00000012660|msi1_unk|total|mutant (ssRNA)
RNA: GGGAGUUCUACAGUCCGACGAUCUUUAAUGUAAAUCUAACCGUACUUGUAAUUUCUUUCUGCUCCGAAUCUAAAGAUGUGUUCCGAACCUCUUGUUUAAAAAUAACCGACUGCUUAUCAUAAAAUCACAUCUCACACAUUUGACAACAGAGGAUUGAGCAUCA
B4: chr4:110049619:110049852:-|3pUTR|ENSG00000170522|msi1|total|mutant (ssRNA)
RNA: GGGAGUUCUACAGUCCGACGAUCUUGUUCAAUGUGACAUAACCGUAUUAUAAUUGGUUAAGCCGCUUAAUGAUCCGGCAAACCCGAUGAAAAGAUCCGGGGCUUCCACACUGCACCGAUUACACGCACACCGCCACGCAUACACAACAGAGGAUUGAGCAUCA
B5: chr6:53267885:53267986:-|3pUTR|ENSG00000012660|msi1_unk|FALSE|overlapping (ssRNA)
RNA: B3 RNA with C40U, C41A, C64U, C65A, C83U, C84A, C106U, C107A
B6: chr4:110049619:110049852:-|3pUTR|ENSG00000170522|msi1|FALSE|unique (ssRNA)
RNA: GGGAGUUCUACAGUCCGACGAUCUUGUUCAAUGUGACAUAAUAGUAUUAUAAUUGGUUAAGUAGCUUAAUGAUUAGGCAAACUAGAUGAAAAGAUUAGGGGCUUCCACACUGCAUAGAUUACACGCACAUAGCCACGCAUACACAACAGAGGAUUGAGCAUCA
B7: chr9:14618660:14618761:-|3pUTR|ENSG00000175893|msi1|FALSE|unique (ssRNA)
RNA: GGGAGUUCUACAGUCCGACGAUCUUAGCUUUCCACAGGGAUUUCUUGAAAUGCUUUUGUUAUUAAACUCAAAAGGCAGUGAUUAGGAUGAAAUAAUUGUACAUAAUUUAUUUUAGUACUGACAGUGUUACAGAUUCUAAUUUACAACAGAGGAUUGAGCAUCA
B8: ENSG00000198589:be:win_4601|CDS|ENSG00000198589|bound_else_gene|NA|bound_elsewhere_windowed (ssRNA)
RNA: GGGAGUUCUACAGUCCGACGAUCUGGCAGUAGUAUACUUUAUCUCUGUUCUUAUGGUCUCCAAGUACAGAGACAUUUUGGAACCCCAAAAUGAAAGGCAUAGCCAGUCAUGUACAGAAACUGGCAGUGAAAAUGAGAAUGUAUCAACAGAGGAUUGAGCAUCA
B9: chr4:17843545:17843646:+|3pUTR|ENSG00000109805|msi1|total|mutant (ssRNA)
RNA: GGGAGUUCUACAGUCCGACGAUCCUGUGCGCUUCCACGUUACUUUGGCCUGUAUUAAAGCAGCCGAGCAGCAUCAGUUAUUACCGUCCAGAAAAAGUGUGCAUCAGUCAGUCACACAGAUUUAUCACAAUCUGAGGUGGGCCUCAACAGAGGAUUGAGCAUCA
B10: chr8:22006149:22006250:+|3pUTR|ENSG00000130227|msi1|total|mutant (ssRNA)
RNA: GGGAGUUCUACAGUCCGACGAUCGAAUGUAUGAACUGGAGGAAGUUACUACAGUGGAAGGGUUCUUAAUAACAAGGUCUACCCCGCAUGAAGUAUUUAACAUUCUCCCAUCCCUUAAAAAAUAUACAUUUUUAUAAAAUGAAACAACAGAGGAUUGAGCAUCA
B11: chr6:145799413:145799514:-|3pUTR|ENSG00000118496|msi1|total|mutant (ssRNA)
RNA: GGGAGUUCUACAGUCCGACGAUCUUAUCUCACAUACUUACAACUCAACACACAGAGUGACCAUGUGCAGCUUUCUUUUUUGUCCGAUGCCACAUCCGAAGACUCAUCGCAGUGUGUUAUAUGACAGGACAAAGCAAAAACAAACAACAGAGGAUUGAGCAUCA
B12: chr11:46383557:46383658:+|3pUTR|ENSG00000110492|msi1_unk|FALSE|overlapping (ssRNA)
RNA: GGGAGUUCUACAGUCCGACGAUCCCACGCCCUCCCUCUCCCAGGCCCGAGAUGUGACCCACCAGUGCCUUCUGUCUGCUCGUUAGCUUUAAUCAAUCAUGCCCUGCCUUGUCCCUCUCACUCCCCAGCCCCACCCCUAAGUGCCAACAGAGGAUUGAGCAUCA
B13: chr1:235448940:235449205:-|3pUTR|ENSG00000162885|unk|FALSE|unique (ssRNA)
RNA: GGGAGUUCUACAGUCCGACGAUCAAUAGAGAAUUCCAUUAAAACUAGUCUUAUGACAGAUAUUAACUGUGUUCAGAUUUUAUUAGGCUAGCUAGUUUCUUUCUAUUUAAUAUUUAAAUCUUAUCAUGAAAUGCAGUGAUGAGCCAACAGAGGAUUGAGCAUCA
B14: chr3:10101824:10101929:+|3pUTR|ENSG00000144554|unk|FALSE|unique (ssRNA)
RNA: GGGAGUUCUACAGUCCGACGAUCAAAAUCUCUGAGUCAUGAUUCUGGACUUUGGGAGCUAGUUUUGAAACUCUGAUUUAUUGUAGAACUUAGGCUUGUACCAAUUUUACAAAUAAAUUCUGUUCUAAGUUCUGCCUCAGUUGCCAACAGAGGAUUGAGCAUCA
B15: chr4:124666837:124666938:-|3pUTR|ENSG00000151458|msi1|FALSE|unique (ssRNA)
RNA: GGGAGUUCUACAGUCCGACGAUCAAUGAUUUCUUGGCAGUUUAAAAAAAAUAUUUUAUAGUAGUUUAGGGAGCUGCUUUAAGUAGUUUAAAUCUGGAUUUUCCCAGUAGAAUUCUUCUCAUCUCUGGCUAAACAUGUCAGAACCAACAGAGGAUUGAGCAUCA
B16: chr4:124666837:124666938:-|3pUTR|ENSG00000151458|msi1|total|mutant (ssRNA)
RNA: B15 RNA with U58C, A59C, U61C, A62C, U66C, A67C, U83C, A84C, U107C, A108C
B17: chr10:92030471:92030572:+|3pUTR|ENSG00000095564|unk|FALSE|unique (ssRNA)
RNA: GGGAGUUCUACAGUCCGACGAUCUAUUUUUUUAUUAACUAUUUAUUUGCUAGUUCCAUAAACCAGCUCUUUAACAUAGCUUAUAGUAAUUGAUAUUUUCUUAGAAUAAGUACAGAGCAAUAUAUCAUUAAAGGGCUAUGAAGGCAACAGAGGAUUGAGCAUCA
B18: chr10:92030471:92030572:+|3pUTR|ENSG00000095564|unk|total|mutant (ssRNA)
RNA: B17 RNA with U50C, A51C, U76C, A77C, U83C, A84C, U101C, A102C
B19: chr20:11926050:11926151:+|3pUTR|ENSG00000132640|msi1|FALSE|unique (ssRNA)
RNA: GGGAGUUCUACAGUCCGACGAUCAUGAAAUGGAAUGAAGGCUAAUAUGCUUGCUUUAUUUACUUUUGUAAUCUUGGAUUUUGUAGCUUUUAAAACUAGAAACCAUUGUUCUAACAAAGCAGGCAACUUUAUUCUAUAAACACACAACAGAGGAUUGAGCAUCA
B20: chr20:11926050:11926151:+|3pUTR|ENSG00000132640|msi1|total|mutant (ssRNA)
RNA: B19 RNA with U83C, A84C, U96C, A97C
B21: chr8:65707876:65707977:+|CDS|ENSG00000066855|unk|FALSE|unique (ssRNA)
RNA: GGGAGUUCUACAGUCCGACGAUCCCUGCUGCCCUCAUAGCAGAGGCUCUGAAAAAGAAAUUUGCUUAUCGGUAUCGAAGUGAUAGCCAAGAUGAAGUUGAAAAAGGAAUUCCAAAGUCUGAAUCAGAGGCCACCUCAGAGAGACAACAGAGGAUUGAGCAUCA
B22: chr13:32776882:32776983:+|3pUTR|ENSG00000083642|unk|total|mutant (ssRNA)
RNA: GGGAGUUCUACAGUCCGACGAUCAAAGUGUUUUGAAUUGUGUCUUAAUCUCUCCAUAUUCAACUAUUCUUCAUUUACAACAACCGUGACACCAGUAAUUAUGAGAGGCUGUCAUAUAUCAAAGCAGCUCAGGUGGGAUCAACACAACAGAGGAUUGAGCAUCA
B23: ENSG00000107863:be:win_551|CDS|ENSG00000107863|bound_else_gene|NA|bound_elsewhere_windowed (ssRNA)
RNA: GGGAGUUCUACAGUCCGACGAUCAAGGCAACGAAGCUUAUAGCGGCAAUGCCCGCAAUAUACCUGAACCUCCACCAAUCUGCUAUCCCUGGCUGCCAUCUGCCCCAUCAGCCAUGGCACAGCCAGUUGAAAUAUCUCCUCCUGCAACAGAGGAUUGAGCAUCA
B24: ENSG00000066933:stop:overlap|stop_codon|ENSG00000066933|stop_codon|NA|stop_codon (ssRNA)
RNA: GGGAGUUCUACAGUCCGACGAUCAUAGCUCAGAGAAUUUGAAUAUGGAGUCUGAAUAUGCUAUCUCUGAGAAAUCAGAAGCUUAGCCCUUAGCUCCCUGAAGACAGCUGGCAAGUCUGAACCUUCCAGCAAGUUGCGAAAGCACAACAGAGGAUUGAGCAUCA

molecular target: MSI1 full-length (mouse, UniProt Q61474 1-362); assay: nsRBNS (natural sequence RNA bind-n-seq); RBNS binding buffer (assumed for nsRBNS): 25 mM Tris pH 7.5, 150 mM KCl, 3 mM MgCl2, 0.01% Triton X-100, 500 ug/ml BSA, 20 U/ml SUPERase-In, 4 C; UNK is unkempt and MSI1 is Musashi-1; names of the RNAs are library labels; protein concentration not given here; high values mean tight binding
Sequence (Q61474 whole entry): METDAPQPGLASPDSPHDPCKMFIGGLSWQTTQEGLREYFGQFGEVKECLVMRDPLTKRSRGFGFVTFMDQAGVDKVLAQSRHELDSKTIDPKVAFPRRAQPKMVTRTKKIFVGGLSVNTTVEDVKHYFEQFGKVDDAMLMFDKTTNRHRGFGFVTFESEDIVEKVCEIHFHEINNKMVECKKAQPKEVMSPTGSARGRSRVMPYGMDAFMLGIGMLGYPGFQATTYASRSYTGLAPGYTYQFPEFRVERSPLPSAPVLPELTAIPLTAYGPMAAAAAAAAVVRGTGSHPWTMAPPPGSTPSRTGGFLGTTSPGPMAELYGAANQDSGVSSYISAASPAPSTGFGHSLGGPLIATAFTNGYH

Row | Binder | binding signal [enrichment R]
1 | B1 | 0.831
2 | B2 | 3.32
3 | B3 | 1.15
4 | B4 | 0.468
5 | B5 | 26.6
6 | B6 | 43.1
7 | B7 | 1.51
8 | B8 | 0.339
9 | B9 | 0.782
10 | B10 | 0.38
11 | B11 | 0.363
12 | B12 | 1.31
13 | B13 | 13.3
14 | B14 | 0.376
15 | B15 | 23.2
16 | B16 | 0.225
17 | B17 | 39.5
18 | B18 | 27.9
19 | B19 | 1.07
20 | B20 | 0.37
21 | B21 | 0.29
22 | B22 | 0.958
23 | B23 | 0.51
24 | B24 | 16.9
